Some test systems named below: NCI-H226 lung; NCI-H322M lung; HOP-62 NSCLC; NCI-H460 lung; HOP-92 NSCLC; NCI-H522 lung; A549/ATCC NSCLC; 786-0 renal; COLO 205 colon; DU-145 prostate; K-562 leukemia; MALME-3M melanoma; MDA-MB-231 breast; RXF 393 renal; SF-268 CNS; SF-295 CNS; SF-539 CNS; UACC-257 melanoma; M14 melanoma.
Experiment in all cases: NCI-60 one-dose screen, 48 h (100 = growth as untreated, 0 = no growth, -100 = all killed)
Common to all, as to conditions: 10 µM unless noted

Our source for the growth values is PubChem BioAssay (NCI).

About 83,000 compounds went through this panel and 20% of them were active in at least one assay; those are over-represented in the sample as a whole.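 Compound tested at a single concentration for 48 hours in 96-well plates; a percent growth value below 10 was scored as active.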 A number with no mark means an inactive call. Activity calls are given as the source filed them.

Consider `CCCCn1c(=O)c(/C=C/C(=O)/C=C/c2ccc(O)c(OC)c2)cc2ccc(Cl)cc21`, for which the growth is -18.4% (active) in the test on NCI-H226 lung; 50.6% with NCI-H322M lung; 59.6% in the test with HOP-62 NSCLC; 14.5% in the test with NCI-H460 lung; 77.3% in the test on HOP-92 NSCLC; -4.4% (active) in the test with NCI-H522 lung. For the same compound, the growth was 26.4% in the test on A549/ATCC NSCLC; -0.448% (active) in the test on 786-0 renal; 29.7% in the test on COLO 205 colon; 19.3% in the test with DU-145 prostate; 6.69% (active) in the test on K-562 leukemia; 30.2% with MALME-3M melanoma. Besides, the growth is -11.2% (active) in the test on MDA-MB-231 breast; -15.4% (active) in the test with RXF 393 renal; 29.9% with SF-268 CNS; 30.2% in the test with SF-295 CNS; 52.6% in the test with SF-539 CNS; 32.1% in the test with UACC-257 melanoma. Further, in the test with M14 melanoma, the growth is 5.1% (active).

In the case of `Sc1cccc2cccnc12`, the growth is 55.7% in the test on NCI-H226 lung; 36.3% with NCI-H322M lung; 36.7% in the test on HOP-62 NSCLC; 6.81% (active) in the test with NCI-H460 lung; 95.6% in the test on HOP-92 NSCLC; -12.6% (active) in the test on NCI-H522 lung. Further, the growth with A549/ATCC NSCLC was 19.1%; with 786-0 renal, 31.5%; in the test on COLO 205 colon, 24.4%; in the test on DU-145 prostate, 27.1%; in the test on K-562 leukemia, 9% (active); with MALME-3M melanoma, 10.9%. The growth was 33.8% in the test with MDA-MB-231 breast; 13.4% with RXF 393 renal; 34.1% in the test with SF-268 CNS; 47.1% in the test on SF-295 CNS; 53.8% in the test on SF-539 CNS; 24.3% with UACC-257 melanoma. Also, the growth in the test on M14 melanoma was -3.55% (active).

Consider `COc1ccc(C2N(c3cc(OC)c(OC)c(OC)c3)C(=O)C2(F)F)cc1F` (stereo not given), for which the growth in the test with NCI-H226 lung was 75.5%; in the test on NCI-H322M lung it was 91.2%; with HOP-62 NSCLC it was 38.4%; in the test on NCI-H460 lung, 27.2%; in the test on HOP-92 NSCLC, 60.8%; in the test with NCI-H522 lung, 17.5%. Besides, the growth with A549/ATCC NSCLC is 48.6%; with 786-0 renal, 75.3%; in the test on COLO 205 colon, 16.3%; with DU-145 prostate it was 25.2%; with K-562 leukemia, 10.5%; with MALME-3M melanoma, 64.1%. In addition, the growth is 54% with MDA-MB-231 breast; 49.4% in the test with RXF 393 renal; 52.9% in the test with SF-268 CNS; 48.3% in the test on SF-295 CNS; 21.6% with SF-539 CNS; 50% in the test with UACC-257 melanoma. In the test with M14 melanoma, the growth was 24.2%.

With `COc1ccc2nc(-c3ccc(Cl)cc3)cc(C(=O)N3N=C(c4ccc(N)cc4)CC3c3ccccc3)c2c1` (stereo not given), the growth is 63.8% in the test with NCI-H226 lung; 54% in the test on NCI-H322M lung; 42.5% in the test with HOP-62 NSCLC; 25.5% in the test on NCI-H460 lung; 58.9% in the test with HOP-92 NSCLC; 34.7% in the test with NCI-H522 lung. For the same compound, the growth was 46.9% in the test with A549/ATCC NSCLC; 31.8% in the test on 786-0 renal; 55% with DU-145 prostate; 17.5% with K-562 leukemia; 62.5% with MALME-3M melanoma; 83.8% in the test on MDA-MB-231 breast. For the same compound, the growth was 35.3% in the test on RXF 393 renal; 48.3% in the test on SF-268 CNS; 24.2% with SF-295 CNS; 43.4% in the test on SF-539 CNS; 67.1% with UACC-257 melanoma; 38.9% in the test with M14 melanoma.

With `C=C1C(=O)O[C@H]2[C@H]1CC/C(COC(=O)N1CCC[C@H]1C(=O)Nc1ccc(OC)c(C(N)=O)c1O)=C\CC[C@@]1(C)O[C@@H]21`, the growth in the test with NCI-H226 lung was 52.8%; in the test with NCI-H322M lung, 90.6%; in the test with HOP-62 NSCLC, 88.6%; in the test with NCI-H460 lung, 73.9%; in the test with HOP-92 NSCLC, -11.2% (active); with NCI-H522 lung, -28.1% (active). Moreover, the growth is 75.4% in the test on A549/ATCC NSCLC; 41.4% with 786-0 renal; -25.7% (active) in the test on COLO 205 colon; 39.4% in the test with DU-145 prostate; 11.2% in the test on K-562 leukemia; 27.3% in the test on MALME-3M melanoma. In addition, the growth in the test on MDA-MB-231 breast was 46%; in the test on RXF 393 renal, -12.7% (active); in the test with SF-268 CNS it was 54.6%; in the test with SF-295 CNS, 90.1%; in the test on SF-539 CNS it was -4.09% (active); in the test on UACC-257 melanoma it was 25.2%. Also, in the test with M14 melanoma, the growth was 36.5%.

Take `Cc1cccc(C)c1NC(=O)CN(CC(C)C)CC(O)COc1ccccc1` (stereo not given): the growth in the test with NCI-H322M lung was 97.7%; in the test with HOP-62 NSCLC it was 90%; in the test on NCI-H460 lung, 111%; in the test with HOP-92 NSCLC, 91.4%; in the test on NCI-H522 lung, 82.3%; in the test on A549/ATCC NSCLC it was 90.6%. Further, the growth in the test with 786-0 renal was 78.6%; in the test with COLO 205 colon, 100%; with DU-145 prostate, 111%; in the test on K-562 leukemia it was 96%; in the test on MALME-3M melanoma it was 103%; in the test with MDA-MB-231 breast, 93.5%. In addition, the growth is 103% in the test with RXF 393 renal; 102% with SF-268 CNS; 88% with SF-295 CNS; 97.6% with SF-539 CNS; 110% in the test with UACC-257 melanoma; 87.8% in the test with M14 melanoma.

`O=CN1N=C(c2ccc3c(c2)OCO3)CC1c1cccc(Nc2ccnc3cc(C(F)(F)F)ccc23)c1` (stereo not given): the growth is 69.2% with NCI-H226 lung; 107% in the test with NCI-H322M lung; 81.2% with HOP-62 NSCLC; 86.4% with NCI-H460 lung; 73% in the test on HOP-92 NSCLC; 68.3% with NCI-H522 lung. The growth with A549/ATCC NSCLC was 83.9%; in the test on 786-0 renal, 90.7%; in the test with COLO 205 colon, 67.5%; in the test on DU-145 prostate, 86.4%; in the test with K-562 leukemia, 37%; with MALME-3M melanoma, 101%. Moreover, the growth in the test with MDA-MB-231 breast is 78.2%; in the test on RXF 393 renal, 86.4%; with SF-268 CNS, 65.4%; in the test on SF-295 CNS it was 83.1%; with SF-539 CNS, 90.5%; in the test with UACC-257 melanoma, 86.8%. Besides, in the test with M14 melanoma, the growth was 78.6%.

Regarding `COc1ccc2c(c1)Oc1nc(N)c(C#N)c(N)c1C2Sc1ccc(SC)cc1` (stereo not given), the growth was 75.6% in the test with NCI-H226 lung; 77.4% with NCI-H322M lung; 100% with HOP-62 NSCLC; 58% in the test with NCI-H460 lung; 18.4% with HOP-92 NSCLC; -81.5% (active) in the test with NCI-H522 lung. Also, the growth with A549/ATCC NSCLC was 85.7%; in the test with 786-0 renal it was 8.66% (active); in the test on COLO 205 colon it was -3.1% (active); with DU-145 prostate, 46.2%; in the test with K-562 leukemia it was 2.45% (active); in the test with MALME-3M melanoma it was -22.5% (active). For the same compound, the growth was 10.5% in the test with MDA-MB-231 breast; -54.8% (active) with RXF 393 renal; 61.4% with SF-268 CNS; 80.8% in the test on SF-295 CNS; 14.7% in the test on SF-539 CNS; 67.3% in the test on UACC-257 melanoma. Further, the growth with M14 melanoma is 27.6%.
